Test results: PubChem BioAssay (NCATS)
Inconclusive results are not listed. Where a call stands in place of a potency, no number is given. A number with no mark means an inactive call. Activity calls are given as the source filed them. The call rests on the fitted dose curve; in most records, active means well fitted cell-killing curve with a large enough effect; inconclusive means small, poorly fitted or top-dose-only effect, or effect the other way; inactive means flat fitted curve, though single readings scatter.

Tested on: CAOV3
Experiment: Primary qHTS to identify gynecologic anti-cancer compounds using libraries of approved drugs and bioactive compounds (AID 1345084); further: nearly all actives have a fitted effect of over 55% in size
Details: Gynecologic cancer cell panel viability, ATPlite luminescence, 48 h; series mostly up to 57.5 µM
From the text: National Center for Advancing Translational Sciences [NCATS] Assay Overview: Chemotherapeutic drug responses vary from cancer to cancer and from patient to patient. These variations could be caused by a number of factors including patient genomic background, tumor mutations, tumor heterogeneity, and aspects of drug treatment. Chemotherapeutic drug resistance is also a common issue and can lead to ineffective treatment and patient death. Here we have profiled the cell killing effects of thousands of compounds to characterize the responses in three gynecological cancers, identify cancer-selective compounds, and understand the diversity of responses to these compounds from pan-cancer suppressors to single cell line selective compounds. In this assay, we screened a 7,914 compound drug library that included approved drug and bioactive compounds in six ovarian, three cervical, and […] placental cancer cell lines using the ATPlite assay for cell viability. […] The cervical cancer cell lines included HeLa, Ca Ski, and C-33 A. The placental cancer cell lines included JEG-3. HEK 293T cells were used as the control cell line to determine the selectivity index. ATPlite is a luminescence based assay reliant on the conversion of a luciferase substrate to light in the presence of ATP. As a cytotoxic compound will suppress growth and decrease the number of cells, the concentration of ATP will decrease, and less light signal will be detected in the well.
Assay Protocol Summary: 1,000 cells in 4 uL of media were dispensed into white, solid bottom 1536-well plates using a Multidrop Combi (Thermo Scientific). The Assay plates were incubated for 16 hours at 37 C with 5% CO2 in assay plates, followed by the addition of 23 nL of DMSO or drug dissolved in DMSO. Each compound was assayed in five concentrations (0.092, 0.46, 2.3, 11.5, and 57.5 uM), using the automated Wako 1536 Pin Tool workstation and incubated at 37 C with 5% CO2 48 hours. 4 uL of ATPlite, the ATP monitoring reagent, was then added to the each well of the assay plates using the Multidrop Combi reagent dispenser followed by incubation for 15 minutes at room temperature. The resulting luminescence was measured using the ViewLux plate reader.
Potency means the concentration at half of the fitted maximal effect.

Row | SMILES | Potency | activity change, negative = cytotoxicity
1 | CNC(=O)c1cccc2cc(Oc3ccnc4cc(OCC5(N)CC5)c(OC)cc34)ccc12 | inactive | 
2 | C=C1CC[C@@H]2[C@](C)(CO)[C@H](O)CC[C@@]2(C)[C@@H]1C/C=C1/C(=O)OC[C@@H]1O | inactive | 
3 | Cc1ccc(C2(COC(=O)C(C)C)CO2)c(OC(=O)C(C)C)c1 (stereo not given) | inactive | 
4 | Cn1cc(-c2cnc3ccc4ccc(CS(=O)(=O)NCc5ccccn5)cc4c(=O)c3c2)cn1 | inactive | 
5 | CC(CCC1(O)OC2CC3C4CC=C5CC(O[C@@H]6O[C@H](CO)[C@@H](O[C@@H]7O[C@H](CO)[C@@H](O)[C@H](O)[C@H]7O)[C@H](O)[C@H]6O[C@@H]6O[C@@H](C)[C@H](O)[C@@H](O)[C@H]6O)CCC5(C)C4CCC3(C)C2C1C)CO[C@@H]1O[C@H](CO)[C@@H](O)[C@H](O)[C@H]1O (stereo not given in full) |  | -3.93% [at 11.6 µM]
6 | C[C@@H]1CCNC(=O)c2cc3ccc(C(=O)Nc4nc5ccccc5n4CCCN(C)C)cc3n21 | 25.1 µM (active) | 
7 | COc1cc(O)c(C(=O)CCc2ccc(O)cc2)c(O[C@@H]2O[C@H](CO)[C@@H](O)[C@H](O)[C@H]2O)c1 | inactive | 
8 | O=C1c2c(O[C@@H]3O[C@H](CO)[C@@H](O)[C@H](O)[C@H]3O)cc(O)cc2OC1(O)Cc1ccc(O)cc1 (stereo not given in full) | 10 µM (active) | 
9 | COc1ccc(C(=O)N(CCC(C)C)Cc2nc(C)c(C)n2Cc2ccccc2C)c(OC)c1 | inactive | 
10 | CCOc1cc(CNC2CCCC2)cc(Cl)c1OCc1ccc(Cl)cc1 | 22.4 µM (active) | 
11 | CN(CCCNC(=O)c1ccc2nc3c(c(Cl)c2c1)CCCC3)Cc1ccccc1 | inactive | 
12 | CC(C)n1cnc2c(Nc3cccc(Cl)c3)nc(NCCO)nc21 | inactive | 
13 | CCS(=O)(=O)N(Cc1cccnc1)c1cccc(-c2ccc(C#N)cc2)c1 | inactive | 
14 | COc1cccc(CNC(=O)Nc2nc(-c3ccncc3)cs2)c1 | inactive | 
15 | Cc1ccn(-c2cc(Cl)ccc2[C@@H](Oc2cc(-c3ccc(C[C@H](N)C(=O)O)cc3)nc(N)n2)C(F)(F)F)n1 | inactive | 
16 | Cc1nc(C)c2c(n1)N(Cc1ccc(-c3ccccc3-c3nn[nH]n3)cc1)C(=O)CC2 | inactive | 
17 | CC1CCN(c2cc(NC(=O)c3ccccc3)ncn2)CC1 | inactive | 
18 | CCOC(=O)c1cnn(-c2ccc(NC(=O)C(Cl)=C(Cl)Cl)cc2)c1C(F)(F)F | 6.31 µM (active) | 
19 | C=C1[C@@H](C)[C@H]2[C@H](Cc3c[nH]c4ccccc34)NC(=O)[C@]23C(=O)/C=C/C(=O)[C@H](O)/C(C)=C\[C@@H](C)C/C=C/[C@H]3[C@@H]1O | inactive | 
20 | O=C(O)c1ccc(O)c2ncc(N3CCCN(CCc4cccc5ccccc45)CC3)cc12 | inactive | 

Row | SMILES | Potency | activity change, negative = cytotoxicity
21 | COc1ccc(NS(=O)(=O)c2sc3ccc(Cl)cc3c2C)cc1N1CCNCC1 | inactive | 
22 | CN1CCN(C(=O)c2ccc(Nc3nccc(-c4cccs4)n3)cc2Cl)CC1 | inactive | 
23 | C[C@@H](O[C@H]1OCCN(Cc2n[nH]nc2CN(C)C)[C@H]1c1ccc(F)cc1)c1cc(C(F)(F)F)cc(C(F)(F)F)c1 | inactive | 
24 | CC[C@H]1OC(=O)[C@H](C)[C@@H](O[C@H]2C[C@@](C)(OC)[C@@H](O)[C@H](C)O2)[C@H](C)[C@@H](O[C@@H]2O[C@H](C)C[C@H](N(C)C)[C@H]2O)[C@](C)(O)C[C@@H](C)/C(=N/OCOCCOC)[C@H](C)[C@@H](O)[C@]1(C)O | inactive | 
25 | CC1CCCC(SCC(O)C(=O)O)CC(=O)c2c(O)cc(O)cc2CC(=O)O1 (stereo not given) | inactive | 
26 | COCCOCCOc1ccc(C2=N[C@@](C)(C(=O)O)CS2)c(O)c1 | inactive | 
27 | CC1(C)SC2C(NC(=O)[C@H](C(=O)O)c3ccsc3)C(=O)N2C1C(=O)O (stereo not given in full) | inactive | 
28 | COc1ccc(-c2nc(-c3cc(C(F)(F)F)cc(C(F)(F)F)c3)n(Cc3ccc(C(N)=O)cc3)c2-c2ccc(OC)cc2)cc1 | inactive | 
29 | COc1cc(-c2cc(-c3cccc(O)c3)cnc2N)cc(OC)c1OC | inactive | 
30 | C[C@@H](c1nc(-c2ccc(C#N)cc2)cs1)[C@](O)(Cn1cncn1)c1cc(F)ccc1F | inactive | 
31 | CC[C@]1(O)C[C@H]2CN(CCC3C(=Nc4ccccc43)[C@@](C(=O)OC)(c3cc4c(cc3OC)N(C)[C@H]3[C@@](O)(C(N)=O)[C@H](O)[C@]5(CC)C=CCN6CC[C@]43[C@@H]65)C2)C1 (stereo not given in full) | inactive | 
32 | CCCCC(=O)N(Cc1ccc(-c2ccccc2-c2nn[nH]n2)cc1)C(C(=O)O)C(C)C (stereo not given) | inactive | 
33 | COc1ccccc1NC(=O)Nc1ccc2ccccc2c1 | inactive | 
34 | CC(C)[C@@H](C)/C=C/[C@@H](C)[C@H]1CC[C@H]2C3=CC=C4C[C@@H](O)CC[C@]4(C)C3=CC[C@]12C | inactive | 
35 | Cc1nnsc1C(=O)Nc1ccc(-n2nc(C(F)(F)F)cc2C(F)(F)F)cc1 | inactive | 
36 | CCCCc1nc(C)c(CC(=S)N(C)C)c(=O)n1Cc1ccc(-c2ccccc2-c2nn[nH]n2)cc1 | inactive | 
37 | CN(Cc1ccc(C(=O)O)cc1)c1ccc(OCc2c(-c3c(Cl)cccc3Cl)noc2C2CC2)nc1C(F)(F)F | inactive | 
38 | CC(C)(C)c1ccc(-c2nc3ccccc3[nH]2)cc1 | 0.891 µM (active) | 
39 | OCC(CO)(CO)NCC(O)Cn1c2ccc(Cl)cc2c2cc(Cl)ccc21 (stereo not given) | inactive | 
40 | CN[C@@H]1[C@@H](O)[C@@H](O[C@@H]2[C@@H](O)[C@H](O[C@H]3O[C@@H]([C@@H](C)NC)CC[C@H]3N)[C@@H](N)C[C@H]2N)OC[C@]1(C)O | inactive | 
